Screening data (PubChem)
RGS7-Gao = human RGS7-Galphao interaction regulation; P09471; Multiplexed bead flow cytometry, RGS7-Galphao binding; actives lie on both sides; 220,000 compounds, 0.35% hits; binding response (% of control), % at 10 µM; in the data active = binding response below about 49% or above about 150%; inconclusive = no clear call, values can overlap the other calls; inactive = in between;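 also: fluorescent Galphao held in activated GDP-AlF4 state binding bead-coupled RGS7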
Target sequence (P09471 whole entry, looked up): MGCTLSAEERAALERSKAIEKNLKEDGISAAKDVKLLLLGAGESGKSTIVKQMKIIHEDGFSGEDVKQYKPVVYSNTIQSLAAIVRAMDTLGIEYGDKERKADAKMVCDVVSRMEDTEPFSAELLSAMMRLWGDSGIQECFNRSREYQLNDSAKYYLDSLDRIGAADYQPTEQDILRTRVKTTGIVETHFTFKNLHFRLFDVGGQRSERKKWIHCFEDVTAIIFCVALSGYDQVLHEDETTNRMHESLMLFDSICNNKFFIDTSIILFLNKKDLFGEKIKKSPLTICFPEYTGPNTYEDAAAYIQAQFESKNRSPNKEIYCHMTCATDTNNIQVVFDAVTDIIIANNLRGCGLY
RGS8-Gao = modulates binding of RGS8 to human Galphao; response (percent of control binding), % at 10 µM; P09471; 220,000 compounds, 0.34% hits; AID 1423; multiplexed bead flow cytometry; actives lie on both sides; in the data active = response below about 60% or above about 140%; inactive = in between;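 also: Galphao activated as the GDP aluminium fluoride complex binding bead-coupled RGS8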
RGS4-Gao reg = modulates binding of RGS4 to human Galphao; P09471; Multiplexed bead flow cytometry; actives lie on both sides; binding response (% of control), % at 10 µM; 220,000 compounds, 0.33% hits; AID 1415; in the data active = binding response below about 49% or above about 150%; inactive = in between;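 also: fluorescent Galphao activated with aluminum fluoride binding bead-coupled RGS4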
Avidin fluor = compound fluoresces at 488/530 nm on avidin beads. 220,000 compounds, 0.38% hits. compound fluorescence 488/530 nm, flow cytometry; hits give high values. fluorescence (KMESF) at 10 µM; in the data active = fluorescence above about 47
GSH bead fluor = GSH bead compound fluorescence profile. GSH beads flow cytometry, compound fluorescence 488/530 nm; hits give high values. fluorescence (KMESF) at 10 µM. 190,000 compounds, 0.25% hits. AID 1776; in the data active = fluorescence above about 89;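 also: glutathione beads carrying GST-tagged Bcl family fusion proteins plus one bare bead set; values are compound well signal with DMSO vehicle wells as background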
RGS16-Gao = modulates binding between human RGS16 and Galphao; bead-based flow cytometry RGS16-Galphao binding, fluorescence; actives lie on both sides; binding response (% of control), % at 10 µM; 220,000 compounds, 0.38% hits; AID 1441;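 also: Galphao activated by GDP with aluminum fluoride before binding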
Target sequence (O15492 whole entry, looked up): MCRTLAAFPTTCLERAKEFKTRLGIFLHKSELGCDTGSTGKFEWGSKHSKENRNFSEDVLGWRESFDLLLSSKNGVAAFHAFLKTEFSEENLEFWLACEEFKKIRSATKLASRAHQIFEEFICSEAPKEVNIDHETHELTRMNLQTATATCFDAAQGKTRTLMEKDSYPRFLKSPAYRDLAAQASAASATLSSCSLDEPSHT
Target sequence (P09471 whole entry, looked up): as the sequence (P09471 whole entry, looked up) above
RGS-Gao = regulators of human RGS4-Galphao interaction. shares compounds with RGS16-Gao. multiplexed bead flow cytometry, RGS–Galpha-o binding. RGS4–Galpha-o binding response, % at 10 µM. 1,600 compounds, 99% hits. AID 1504;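 also: fluorescently labeled Galpha-o bound to GDP with aluminium fluoride binding biotinylated RGS beads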
Biotin-avidin = counter-screen: compounds disrupting biotin binding to avidin beads | 1,700 tested, under 10 active | streptavidin beads, fluorescein-biotin binding, flow cytometry | AID 1783 | shares compounds with RGS16-Gao | inhibition, % at 10 µM;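 active = inhibition above 50%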;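 also: median green fluorescence of gated singlet beads compared with DMSO control wells; 0% = DMSO wells and 100% = complete loss of bead fluorescence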
RGS8-Gao confirm = confirmation of regulators of human RGS8-Galphao interaction; shares compounds with RGS16-Gao; bead-based flow cytometry RGS8-Galphao binding, fluorescence; actives lie on both sides; binding response (% of control), % at 10 µM; 1,700 compounds, 3% hits; AID 1836; in the data active = binding response below about 72% or above about 130%; inactive = in between;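 also: Galphao activated as GDP AlF4 complex before binding bead RGS8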
RGS7-Gao single = RGS7-Galphao interaction regulation, single point confirmation; 1,700 compounds, 7.8% hits; AID 1837; shares compounds with RGS16-Gao; response (percent of control binding), % at 10 µM; bead-based flow cytometry RGS7-Galphao binding; actives lie on both sides; in the data active = response below about 75% or above about 130%; inactive = in between;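 also: fluorescent Galphao activated with GDP and aluminum fluoride binding bead-coupled RGS7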
RGS16-Gao single = confirmation of regulators of human RGS16-Galphao interaction; shares compounds with RGS16-Gao; response (% of control binding), % at 10 µM; 1,700 compounds, 4% hits; bead-based flow cytometry, RGS16-Galphao binding; actives lie on both sides; in the data active = response below about 74% or above about 130%; inactive = in between;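 also: Galphao activated as the GDP aluminium fluoride complex binding bead-coupled RGS16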
RGS4-Gao single = RGS4-Galphao interaction regulation, single point confirmation | AID 1840 | RGS4-Galphao binding, multiplexed bead flow cytometry; actives lie on both sides | 1,700 compounds, 4% hits | binding response (% of control), % at 10 µM | shares compounds with RGS16-Gao; in the data active = binding response below about 74% or above about 130%; inactive = in between
RGS19-Gao single = RGS19-Galphao interaction regulation, single point confirmation; shares compounds with RGS16-Gao; bead-based flow cytometry RGS19-Galphao binding; actives lie on both sides; response (percent of control binding), % at 10 µM; 1,700 compounds, 5% hits; AID 1841; in the data active = response below about 50% or above about 160%; inactive = in between;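 also: 100% = no compound control and 0% = blank background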
The depositor's hits bear a star; ? = inconclusive; . = no result shown; [ ] = dose if it differs, or a comment. The list is not random: actives were taken first. Their share in the collection is about 1.2%. Unless noted, no rule for the calls is given here.

SMILES	RGS7-Gao	RGS8-Gao	RGS4-Gao reg	Avidin fluor	GSH bead fluor	RGS16-Gao	RGS-Gao	Biotin-avidin	RGS8-Gao confirm	RGS7-Gao single	RGS16-Gao single	RGS4-Gao single	RGS19-Gao single
COc1ccc(-c2csc(C3=C(O)CN(C(C)C)C3=N)n2)cc1OC	?	100	103	14	8	102	.	.	.	.	.	.	.
CC(Sc1nc(-c2ccco2)nc2c1c(=O)n(C)c(=O)n2C)C(=O)O (stereo not drawn)	?	100	98	5	.	103	.	.	.	.	.	.	.
CC(=O)Nc1ccc(OC(=O)c2cc3cc(Br)cc(Br)c3oc2=O)cc1	81	80	91	4	8	19*	91*	-2	100	88	96	92	96
Nc1ccc(C(CC(=O)O)n2cccc2)cc1 (stereo not drawn)	39*	72	83	13	7	96	83*	-1	97	80	90	89	66
O=c1cc2oc3cc(O)c(O)cc3c(-c3ccccc3O)c-2cc1O	?	87	90	2	.	86	.	.	.	.	.	.	.
COc1ccc(C(CCNCc2ccc(N(C)C)cc2)C(C)C)cc1 (stereo not drawn)	?	108	106	4	.	109	.	.	.	.	.	.	.
CC1=C(C(=O)Nc2ccc(C)cc2)C(c2cccs2)NC(=S)N1 (stereo not drawn)	46*	67	54	7	15	49	54*	-2	110	105	112	104	118
CCCCN=CC1=C(O)CC(c2ccccc2)CC1=O (stereo not drawn)	?	103	103	11	11	103	.	.	.	.	.	.	.
O=C(NNC(=S)Nc1ccc(Br)cc1Cl)c1ccncc1	164*[activator]	102	112	90*	21	110	112*	2	102	101	104	103	110
CC(C)c1ccc2oc3nc(N)c(C(=O)O)cc3c(=O)c2c1	98	96	97	8	67	97	.	.	.	.	.	.	.
CCOC(=O)c1[nH]ncc1CN1CCCC(C(=O)c2ccc(C(C)(C)C)cc2)C1 (stereo not drawn)	112	140*[activator]	114	12	12	223	114*	-3	105	108	105	105	84
CCOC(=O)CC1C(=O)NCCN1Cc1cccs1 (stereo not drawn)	?	96	100	9	17	100	.	.	.	.	.	.	.
O=C(CCc1ccccc1)NNC(=O)c1ccc(NC(=O)c2ccccc2)cc1	85	77	82	4	10	2.7*	82*	-2	99	91	96	94	92
Cc1ccc(OCCNS(=O)(=O)c2cccs2)cc1	154*[activator]	126	159*[activator]	8	30	157	.	-2	96	96	91	93	81
CCC(=O)N1CCC2(CC1)Oc1ccc(F)cc1C(=O)C21CC(c2ccccc2)=NO1 (stereo not drawn)	?	100	101	12	.	104	.	.	.	.	.	.	.
O=C(NC1=NCCS1)c1sc2cc(Cl)cc(Cl)c2c1Cl	105	101	103	25	8	110	.	.	.	.	.	.	.
COc1ccc(Nc2nc(-c3ccccc3)c(C(=O)Nc3cccnc3)s2)cc1	?	98	97	8	13	98	.	.	.	.	.	.	.
O=C(Nc1ccc(Nc2ccncc2)cc1)c1ccc(Nc2ccnc3ccc([N+](=O)[O-])cc23)cc1[N+](=O)[O-]	?	105	105	6	.	103	.	.	.	.	.	.	.
Cn1cc(Br)c(C(=O)Nc2ncc(Br)s2)n1	12*	14*	15*	0	8	8.7*	.	1	102	90	97	92	100
Cc1cc(C)cc(C(=O)NCC(=O)OCc2c(C)noc2C)c1	-0.1*	15*	16*	-5	10	1.9*	.	1	101	102	100	98	102
CCc1cccc(C)c1NC(=O)C1CCN(C(=O)c2ccc([N+](=O)[O-])cc2)CC1	102	103	103	11	12	102	.	.	.	.	.	.	.
COc1ccc(C2=[N+](C)CCn3cccc32)c(OC)c1	142	124	160*[activator]	16	10	205*[activator]	.	0	109	119	117	115	111
CCN(CC)C(=O)CSc1nc(O)cc(=O)n1C	103	103	102	11	15	99	.	.	.	.	.	.	.
NS(=O)(=O)c1ccc(NC(=O)c2ccc(-c3ccccc3)cc2)cc1	100	100	98	10	57	101	.	.	.	.	.	.	.
COc1ccc([N+](=O)[O-])cc1NC(=O)c1ccc(N2C(=O)CCC2=O)cc1	?	101	103	7	.	102	.	.	.	.	.	.	.
COc1ccc(CNCCSc2nnnn2C)c(OC)c1OC	107	105	104	13	13	107	.	.	.	.	.	.	.
COc1cc(NC(=O)c2ccc(COc3ccccc3Br)o2)cc(OC)c1OC	126	112	149	77*	30	208*[activator]	149*	2	96	91	94	95	82
Nc1cccc(/C=C/c2ccncc2)c1	?	100	98	8	.	98	.	.	.	.	.	.	.
Cc1ccc(S(=O)(=O)NC(C)(C)CSc2ccccn2)cc1	92	64	87	1	9	13*	87*	-2	101	103	102	102	112
O=C(O)c1csc(-n2nc(-c3ccccc3)cc2C(F)(F)F)n1	101	102	101	10	16	107	.	.	.	.	.	.	.
